From PubChem BioAssay (NCI)
Compounds without any hit were thinned out: in the full panel of roughly 83,000, 20% have a hit.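 Each cell line was grown in a 96-well plate and treated with one concentration of compound for 48 hours. Values below 10 were considered active.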 Active and inactive are the calls of the source.

Legend:
Assay in all cases: NCI-60 one-dose screen, 48 h (100 = growth as untreated, 0 = no growth, -100 = all killed)
Settings in all cases: 10 µM unless noted
NCI-H23 lung = system: NCI-H23 lung
NCI-H226 lung = system: NCI-H226 lung
NCI-H322M lung = system: NCI-H322M lung
HOP-62 NSCLC = system: HOP-62 NSCLC
NCI-H460 lung = system: NCI-H460 lung
HOP-92 NSCLC = system: HOP-92 NSCLC
NCI-H522 lung = system: NCI-H522 lung
A549/ATCC NSCLC = system: A549/ATCC NSCLC
786-0 renal = system: 786-0 renal
COLO 205 colon = system: COLO 205 colon
DU-145 prostate = system: DU-145 prostate
K-562 leukemia = system: K-562 leukemia
MALME-3M melanoma = system: MALME-3M melanoma
MDA-MB-231 breast = system: MDA-MB-231 breast
RXF 393 renal = system: RXF 393 renal
SF-268 CNS = system: SF-268 CNS
SF-295 CNS = system: SF-295 CNS
SF-539 CNS = system: SF-539 CNS
UACC-257 melanoma = system: UACC-257 melanoma
M14 melanoma = system: M14 melanoma

Row | SMILES | growth (NCI-H23 lung) | growth (NCI-H226 lung) | growth (NCI-H322M lung) | growth (HOP-62 NSCLC) | growth (NCI-H460 lung) | growth (HOP-92 NSCLC) | growth (NCI-H522 lung) | growth (A549/ATCC NSCLC) | growth (786-0 renal) | growth (COLO 205 colon) | growth (DU-145 prostate) | growth (K-562 leukemia) | growth (MALME-3M melanoma) | growth (MDA-MB-231 breast) | growth (RXF 393 renal) | growth (SF-268 CNS) | growth (SF-295 CNS) | growth (SF-539 CNS) | growth (UACC-257 melanoma) | growth (M14 melanoma)
1 | COc1cccc(Nc2nc(SC)nc(-c3cccc([N+](=O)[O-])c3)c2C#N)c1 | 78.3% (inactive) | 19.3% (inactive) | 74% (inactive) | 27% (inactive) | 41.7% (inactive) | 62.9% (inactive) | 72.1% (inactive) | 28% (inactive) | 36.4% (inactive) | 82.1% (inactive) | 81.4% (inactive) | 85.4% (inactive) | 72.7% (inactive) | 65.8% (inactive) | 68.2% (inactive) | 88% (inactive) | 62.6% (inactive) | 81.4% (inactive) | 88.5% (inactive) | 83.4% (inactive)
2 | Cc1cc(C)c2nc3nc(C)cc(C)c3c(N)c2c1 | 47.6% (inactive) | 23.2% (inactive) | 40.9% (inactive) | 33.8% (inactive) | -2.37% (active) | -1.87% (active) | 39% (inactive) | 19.9% (inactive) | 28.4% (inactive) | 16.2% (inactive) | 15.5% (inactive) | 10% (active) | 24% (inactive) | 30.2% (inactive) | 42.5% (inactive) | 19.7% (inactive) | 29.6% (inactive) | 14.1% (inactive) | 40.2% (inactive) | 34.1% (inactive)
3 | Nc1nc2ccc3[nH]ncc3c2c2c1CCCC2 | -19% (active) | 6.29% (active) | 2.32% (active) | 2.81% (active) | 2.07% (active) | -12.6% (active) | -1.98% (active) | 8.61% (active) | 6.18% (active) | -19% (active) | 6.94% (active) | 9.77% (active) | 23% (inactive) | 4% (active) | -51.1% (active) | -9.66% (active) | 17.1% (inactive) | -32.9% (active) | 15.6% (inactive) | 1.67% (active)
4 | COc1ccc(-c2nc3ccc(-c4nc5ccc(N6CCN(c7ccccc7)CC6)cc5[nH]4)cc3[nH]2)cc1OC | -21.4% (active) | 69.9% (inactive) | -2.95% (active) | 27% (inactive) | -6.7% (active) | 13.6% (inactive) | -33% (active) | -56.2% (active) | -79.8% (active) | -70.9% (active) | -42.4% (active) | -31.7% (active) | -63.8% (active) | -22% (active) | -37.1% (active) | 11.4% (inactive) | 22.1% (inactive) | 17.5% (inactive) | -19.8% (active) | 1.2% (active)
5 | FC(F)(F)c1ccc(-c2cn3nc(-c4c[nH]c5ccc(Br)cc45)sc3n2)cc1 | 85.8% (inactive) | 79.1% (inactive) | 85.5% (inactive) | 99.4% (inactive) | 100% (inactive) | 88% (inactive) | 91.6% (inactive) | 99% (inactive) | 106% (inactive) | 91.8% (inactive) | 107% (inactive) | 97.9% (inactive) | 90.4% (inactive) | 88% (inactive) | 118% (inactive) | 113% (inactive) | 95.2% (inactive) | 101% (inactive) | 107% (inactive) | 101% (inactive)
6 | O=C1Nc2ccc(Br)cc2C12Oc1ccccc1C1CC(c3ccc(F)cc3)=NN12 (stereo not given) | 89% (inactive) | 83.1% (inactive) | 96.3% (inactive) | 104% (inactive) | 98.5% (inactive) | 109% (inactive) | 81% (inactive) | 91% (inactive) | 105% (inactive) | 109% (inactive) | 100% (inactive) | 84.7% (inactive) | 103% (inactive) | 105% (inactive) | 102% (inactive) | 85.5% (inactive) | 97.9% (inactive) | 91.9% (inactive) | 104% (inactive) | 103% (inactive)
7 | O=C(C(=O)c1ccc2c(c1)OCO2)c1ccc2c(c1)OCO2 | 111% (inactive) | 99.9% (inactive) | 122% (inactive) | 101% (inactive) | 96.6% (inactive) | 101% (inactive) | 102% (inactive) | 99.1% (inactive) | 109% (inactive) | 109% (inactive) | 111% (inactive) | 108% (inactive) | 104% (inactive) | 100% (inactive) | 105% (inactive) | 99% (inactive) | 120% (inactive) | 114% (inactive) | 87.8% (inactive) | 101% (inactive)
8 | COc1ccc(-n2nc(C)c3c(Nc4ccc(NC(=O)Nc5c(Cl)cccc5Cl)cc4)ncnc32)cc1 | 52.1% (inactive) | 37.2% (inactive) | 57.7% (inactive) | 50.3% (inactive) | 50.4% (inactive) | 43.9% (inactive) | 58% (inactive) | 44.6% (inactive) | 55.2% (inactive) | 70.1% (inactive) | 51.4% (inactive) | 79.1% (inactive) | 31.3% (inactive) | 30.6% (inactive) | 26.2% (inactive) | 59.4% (inactive) | 85.2% (inactive) | 30% (inactive) | 53% (inactive) | 82.2% (inactive)
9 | N#C/C(=C\c1ccc(-c2cc(C(F)(F)F)ccc2Cl)o1)c1nc(-c2ccco2)cs1 | 93.7% (inactive) | 96.2% (inactive) | 103% (inactive) | 96.1% (inactive) | 102% (inactive) | 101% (inactive) | 85.3% (inactive) | 108% (inactive) | 104% (inactive) | 119% (inactive) | 108% (inactive) | 89.3% (inactive) | 106% (inactive) | 93.1% (inactive) | 112% (inactive) | 99.7% (inactive) | 101% (inactive) | 99.3% (inactive) | 112% (inactive) | 99.4% (inactive)
10 | O=c1c2c3c(sc2nc(N/N=C/c2cn(-c4ccccc4)nc2-c2ccc(Cl)cc2)n1Cc1ccccc1)CCCC3 | 106% (inactive) | 102% (inactive) | 111% (inactive) | 98.5% (inactive) | 97.7% (inactive) | 74.2% (inactive) | 84.7% (inactive) | 83.6% (inactive) | 95.2% (inactive) | 109% (inactive) | 116% (inactive) | 3.49% (active) | 115% (inactive) | 113% (inactive) | 118% (inactive) | 91.8% (inactive) | 62.2% (inactive) | 95.9% (inactive) | 92% (inactive) | 98.1% (inactive)
11 | COc1ccc2[nH]cc(-c3noc(C(=O)c4cn(C)c5ccc(F)cc45)n3)c2c1 | 90.2% (inactive) | 83.5% (inactive) | 96.1% (inactive) | 100% (inactive) | 95.6% (inactive) | 84.9% (inactive) | 92.8% (inactive) | 105% (inactive) | 103% (inactive) | 96% (inactive) | 103% (inactive) | 101% (inactive) | 95.5% (inactive) | 90.1% (inactive) | 116% (inactive) | 95.3% (inactive) | 98.8% (inactive) | 95.8% (inactive) | 97.5% (inactive) | 98.6% (inactive)
12 | Cc1ccc(OC(=O)c2ccc(Cl)cc2)cc1 | 99.2% (inactive) | 97.3% (inactive) | 98.2% (inactive) | 84.5% (inactive) | 111% (inactive) | 100% (inactive) | 76.1% (inactive) | 98.4% (inactive) | 90.2% (inactive) | 112% (inactive) | 112% (inactive) | 96.6% (inactive) | 101% (inactive) | 81.7% (inactive) | 109% (inactive) | 45.2% (inactive) | 93.3% (inactive) | 95% (inactive) | 102% (inactive) | 102% (inactive)
13 | C=CC(=O)Nc1cccc(-c2nc(SC)nc(Nc3ccccc3OC)c2C#N)c1 | 55.5% (inactive) | 34.3% (inactive) | 80% (inactive) | 37.9% (inactive) | 5.19% (active) | 31% (inactive) | 39.3% (inactive) | -6.83% (active) | 11.6% (inactive) | 60.9% (inactive) | 10.8% (inactive) | 8.6% (active) | -10.4% (active) | 33.2% (inactive) | 39.7% (inactive) | 53.5% (inactive) | 80.3% (inactive) | 68.6% (inactive) | 57.5% (inactive) | 50.4% (inactive)
14 | Cn1cc(C(=O)c2nc(-c3c[nH]c4ccc(F)cc34)no2)c2cc(F)ccc21 | 88% (inactive) | 69.5% (inactive) | 93.6% (inactive) | 91.2% (inactive) | 96.4% (inactive) | 85.5% (inactive) | 80.1% (inactive) | 104% (inactive) | 103% (inactive) | 94.5% (inactive) | 101% (inactive) | 66.1% (inactive) | 87.3% (inactive) | 108% (inactive) | 108% (inactive) | 96% (inactive) | 98% (inactive) | 95.1% (inactive) | 99.2% (inactive) | 97% (inactive)
15 | C=C(C)C(=O)Nc1ccc(NC(C)C)cc1 | 113% (inactive) | 131% (inactive) | 150% (inactive) | 104% (inactive) | 139% (inactive) | 143% (inactive) | 159% (inactive) | 112% (inactive) | 96.8% (inactive) | 148% (inactive) | 133% (inactive) | 134% (inactive) | 220% (inactive) | 123% (inactive) | 29.7% (inactive) | 107% (inactive) | 147% (inactive) | 100% (inactive) | -7.29% (active) | 101% (inactive)
